PubChem BioAssay AID1986 (Sanford-Burnham Center for Chemical Genomics, 2009)
In all, about 290,000 compounds went through this assay and about 890 (0.31%) were called active. No stated cut-off is given here; in the data, active means inhibition mostly above about 52% (no sharp cut-off); inactive means mostly below about 76%. The entries come from a sample that favours actives as a whole.

Assay: cell-free HIV fusion peptide-binding blockers – biochemical, uHTS, fluorescence dequenching, primary screen (AID 1986)
Details: 30 min, stronger effect = higher value
[1] = measured here: repeat confirmation average inhibition, at 18.6 µM

SMILES	inhibition (at 20 µM)	inhibition [1]
COc1cc(-c2cc(=O)c3ccccc3o2)ccc1O	-1.9% (inactive)	
COc1cccc2c1C(=O)C=C(C)C2=O	2.7% (inactive)	
COCCN1C(=O)/C(=C/c2ccc(Oc3ccc([N+](=O)[O-])cn3)c(OC)c2)SC1=Nc1ccccc1	0.3% (inactive)	
COc1cc(C(=O)NC(C)CCc2ccccc2)cc(OC)c1OC (configuration not stated)	-1.1% (inactive)	
CCOC(=O)c1c(-c2ccc(OC)cc2)csc1/N=C/C1=C(O)CCCC1=O	71.6% (active)	
CCOC(=O)c1nc(S(C)(=O)=O)ncc1N1CCOCC1	-2.9% (inactive)	
Cc1ccc2c(C(=O)CN3CCCC(C)C3)c(C)[nH]c2c1 (configuration not stated)	-0.5% (inactive)	
CC(C)CNC(=O)c1cccc(NC(=O)CCc2ccccc2)c1	0.2% (inactive)	
Cc1ccc(C(=O)NCc2ccc3c(c2)OCO3)c(C)c1	0.4% (inactive)	
O=C(O)C(Cc1ccccc1)N1C(=O)CCC1=O (configuration not stated)	-1.2% (inactive)	
CCOC(=O)C1Nc2ccc(C(=O)O)cc2C2C=CCC12 (configuration not stated)	38% (inactive)	
S=C(NCCc1ccccc1)NC1CC2CCC(C1)N2Cc1ccccc1 (configuration not stated)	-0.5% (inactive)	
COc1ccc(/C=C2\OC(=S)N(C)C2=O)cc1	-1.3% (inactive)	
CN(C)c1ccc(/C=C/c2nc3ccccc3s2)cc1	3.1% (inactive)	
Cc1sc2nc(C3CC3)nc(N3CCN(S(=O)(=O)c4ccc(F)cc4)CC3)c2c1C	-0.3% (inactive)	
CCN(CC)C(=O)CSc1nc(O)c(Cc2ccc(OC)cc2)c(=O)[nH]1	0.3% (inactive)	
COC(=O)c1sccc1NC(=O)Nc1ccc(OC)cc1	1.8% (inactive)	
COc1cc(/C=C2\S/C(=N/S(=O)(=O)Cc3ccccc3)NC2=O)c([N+](=O)[O-])cc1OC	25.9% (inactive)	
Cc1c(NC(=O)c2ccc3c(c2)C(=O)N(Cc2ccco2)C3=O)cccc1C(=O)O	6.1% (inactive)	
CC1C/C(=C/c2ccco2)C(=O)/C(=C/c2ccco2)C1 (configuration not stated)	61.3% (active)	
Cc1cc(C)c2nc(-n3nc(C)cc3N)cc(C)c2c1	-0.5% (inactive)	
CCN(CC)c1ccc(NC(=O)COC(=O)/C=C/c2nc3ccccc3s2)cc1	-1.3% (inactive)	
Cc1nc(SCc2ccccc2)[nH]c(=O)c1CC(=O)OCC(C)C	0.8% (inactive)	
O=C(Nc1cccc(Oc2ccc(C(=O)O)c(C(=O)O)c2)c1)c1ccc(-c2ccccc2)cc1	75.5% (active)	

SMILES	inhibition (at 20 µM)	inhibition [1]
N#C/C(=C/c1ccc(N2CCCCCC2)o1)c1cccc(F)c1	3.6% (inactive)	
Cc1ccc(NC(=O)CSc2nncn2-c2ccccn2)cc1Cl	1.2% (inactive)	
COc1ccc(NC(=O)c2cc(Br)ccc2Cl)c([N+](=O)[O-])c1	-0.4% (inactive)	
O=C(O)CCCCCCCC(=O)O	-0.3% (inactive)	
CCN(CC)CCCC(C)Nc1c2ccc(Cl)cc2nc2ccc(OC)cc12 (configuration not stated)	62.2% (active)	
COc1cc2c(cc1NC(=O)CSc1nnc(Cc3cccs3)n1C)oc1ccccc12	-3.3% (inactive)	
O=C(O)Cn1c2c(c3ccccc31)CCCC2	-3.7% (inactive)	
O=C(Nc1cccc2ncccc12)c1ccc(F)cc1	2.1% (inactive)	
Cc1ccc(S(=O)(=O)/N=C2/NC(=O)/C(=C\c3cc(Br)cc(Br)c3O)S2)cc1	94.7% (active)	132%
Cc1ccc2c(c1)C1C=CCC1C(C(=O)O)N2 (configuration not stated)	62.4% (active)	
COc1ccc(Cc2nc3ccc(C(=O)N(C)CCc4cnn(C)c4)cc3o2)cc1OC	0.7% (inactive)	
O=C(c1ccco1)N1CCN(c2ccc([N+](=O)[O-])c(N3CCOCC3)c2)CC1	0.8% (inactive)	
COc1cc(/C=N/NC(=O)c2cccc(S(=O)(=O)N3CCCCC3)c2)cc(Br)c1O	1.7% (inactive)	
O=C(O)CC/C(=C\c1cccc(NC(=O)c2ccccc2Cl)c1)c1nc2ccccc2s1	64.7% (inactive)	17.1%
Cc1ccc(NC(=O)c2cc(S(=O)(=O)N3CCOCC3)cn2C)cc1Cl	-0.7% (inactive)	
O=C(NNC(=O)c1ccc([N+](=O)[O-])cc1)c1ccc(Br)cc1	2% (inactive)	
C[C@H](NC(=O)c1nc[nH]c1C(=O)NC(c1ccccc1)c1ccccc1)C(=O)OCc1ccccc1	2.7% (inactive)	
O=c1c2c3c(sc2n(CCN2CCOCC2)c(=O)n1Cc1ccco1)CCCCC3	-0.6% (inactive)	
Cc1cccc(NS(=O)(=O)c2ccc3c(c2)oc(=O)n3C)c1C	2.3% (inactive)	
Cc1cc2nc3c(=O)n(C4CCCCC4)c(=O)[nH]c3nc2cc1N	66.8% (active)	
Oc1ccccc1N=Cc1c(O)ccc2ccccc12	67.4% (active)	
Cc1cccc(NC(=O)CN2C(=O)S/C(=C\c3ccc(-c4cccc(C(=O)O)c4C)o3)C2=O)c1	55.2% (active)	
CCOC(=O)C1=C(C)C2C3C(=O)N(c4cc(C)ccc4C)C(=O)C3C1(C)C1C(=O)N(c3cc(C)ccc3C)C(=O)C21 (configuration not stated)	-0.1% (inactive)	
O=C1N=C(N2CCN(c3ccccc3)CC2)S/C1=C\c1ccco1	0.9% (inactive)	

SMILES	inhibition (at 20 µM)	inhibition [1]
O=C(CCl)Nc1nc(-c2ccco2)c(-c2ccco2)s1	64.5% (active)	
O=C(N/N=C/c1cc(Br)ccc1O)c1ccncc1	3.3% (inactive)	
CCOC(=O)c1ccc(N2C(=O)c3n[nH]c(-c4ccco4)c3C2c2cccc([N+](=O)[O-])c2)cc1 (configuration not stated)	14.6% (inactive)	
N#Cc1cccc(NC(=O)CSc2ccccc2)c1	-0.6% (inactive)	
COCCN(C(=O)C1CCC1)c1nnc(-c2cccnc2)s1	-0.2% (inactive)	
O=S(=O)(NCc1ccccc1F)NCc1ccccc1F	-1.9% (inactive)	
COc1ccc(C(C)=O)cc1CSc1nc2cc(C(=O)O)ccc2c(=O)n1Cc1ccccc1	62.4% (active)	
CC(C)c1ccc(N(CC(=O)NCc2ccc(F)cc2)C(=O)c2csnn2)cc1	-1.1% (inactive)	
c1ccc(Cn2c[n+](Cc3ccccc3)cn2)cc1	-1.5% (inactive)	
O=C(O)Cn1c2c(c3ccccc31)CSc1ccc(Cl)cc1-2	54.6% (active)	
CC(C)Cc1nc(S(=O)(=O)c2ccc(Cl)cc2)c(N2CCOCC2)o1	1.2% (inactive)	
CCCCNC(=O)CC1N=C2c3ccccc3N=C(SCC(=O)Nc3ccccc3OC)N2C1=O (configuration not stated)	1.1% (inactive)	
Cc1cccn2c(=O)c3cc(C(=O)NCCCOC(C)C)sc3nc12	1% (inactive)	
Cn1cccc1/C=C1\CC(C(C)(C)C)C/C(=C\c2cccn2C)C1=O (configuration not stated)	2.7% (inactive)	
O=C(NC(=S)Nc1ccc2oc(=O)ccc2c1)c1ccccc1F	-0.2% (inactive)	
Nc1c(C2=NCCO2)nnn1Cc1ccccc1	-0.3% (inactive)	
Cc1ccc(S(=O)(=O)N/N=C\c2cn(CC(N)=O)c3ccccc23)cc1	0.7% (inactive)	
Cc1cc2nc(/C(C#N)=C\c3ccc(-c4ccccc4C(=O)O)o3)[nH]c2cc1C	135% (inactive)	
Cc1cc(C)cc(OCC(=O)Nc2nc(-c3cccnc3)cs2)c1	-0.2% (inactive)	
O=C(Nc1ccccc1)c1ccc(NCCc2ccccc2)c([N+](=O)[O-])c1	147% (inactive)	
Nc1c(C(=O)OCC2CCCO2)c2nc3ccccc3nc2n1-c1ccc2c(c1)OCCO2 (configuration not stated)	0.3% (inactive)	
Cc1ccc(/C(N)=N/OC(=O)c2cccc(Cn3cc(C(F)(F)F)ccc3=O)c2)cc1	-0.3% (inactive)	
O=C1/C(=C\c2ccco2)SC(=S)N1c1ccccc1	41.6% (inactive)	
Clc1cccc(CNCCCSc2ncccn2)c1	-1.9% (inactive)	

SMILES	inhibition (at 20 µM)	inhibition [1]
C[n+]1ccc(/C=C/c2c[nH]c3ccccc23)cc1	82.6% (active)	
CSc1ccc(S(=O)(=O)N2CCC(C(=O)NCC3CCCO3)CC2)cc1 (configuration not stated)	-1.2% (inactive)	
Nc1ccc(Cc2ccc(N)c(C(=O)O)c2)cc1C(=O)O	5.8% (inactive)	
Cc1ccc2c(c1)NC(=O)c1cc([N+](=O)[O-])ccc1O2	2.5% (inactive)	
C[n+]1ccc(/C=C/c2c[nH]c3ccc(F)cc23)cc1	77.8% (active)	85.8%
NC(=O)c1cc2ccccc2o/c1=N\NC(=O)c1ccncc1	-1.9% (inactive)	
c1ccc2c(c1)nc(CN1CCOCC1)n1c3ccccc3nc21	2.2% (inactive)	
CCN(CC)S(=O)(=O)c1ccc(C(=O)Nc2nnc(-c3ccco3)o2)cc1	9.7% (inactive)	
CCOc1ccc(/C=C2\N=C(c3cccs3)OC2=O)cc1OC	6.4% (inactive)	
COc1cc2ccccc2cc1C(=O)NC(=S)Nc1cccc(C(=O)O)c1	58.8% (active)	
COc1cc(/C=C2/C(=N)N3C(SC)=NSC3=NC2=O)ccc1OC(=O)c1ccco1	59.5% (inactive)	17.2%
COc1ccc(-c2nc(N3CCCCCC3)sc2C(=O)c2ccccc2)cc1	0.2% (inactive)	
N#C/C(=C\c1ccc(-c2ccc(S(=O)(=O)N3CCOCC3)cc2)o1)C(=O)NC1CC1	5.1% (inactive)	
COc1cccc(/C=C2\Oc3cc(OCC(=O)N4Cc5ccccc5C[C@H]4C(=O)O)ccc3C2=O)c1	64.4% (inactive)	40.9%
CN(C)c1ccc(/C=C2\SC(N3CCCCC3)=NC2=O)cc1	74.1% (active)	50.6%
COc1ccc(/C=C2\SC(=S)N(C(Cc3ccccc3)C(=O)O)C2=O)cc1 (configuration not stated)	38.4% (inactive)	
Cc1ccc(-c2nn(-c3ccccc3)cc2/C=C/C(=O)O)o1	5.9% (inactive)	
Cc1ccc(N=Nc2c(O)[nH]c3ccc(F)cc23)cc1	111% (active)	
Cc1ccccc1NC(=O)CN1C(=O)S/C(=C\c2cccn2-c2cccc(C(=O)O)c2)C1=O	-1.1% (inactive)	
Cn1c(=O)oc2cc(S(=O)(=O)N3CCCC(C(=O)N4CCc5ccccc5C4)C3)ccc21 (configuration not stated)	2.2% (inactive)	
O=C1OC(c2ccco2)=N/C1=C\c1ccc(-c2cccc(C(F)(F)F)c2)o1	55.6% (active)	164%
CCNc1nc(NC(C)C)nc(SCCOC(=O)c2ccccc2)n1	2.3% (inactive)	
N#C/C(=C\c1ccc(N2CCOCC2)o1)C(=O)NCCc1ccccc1	110% (active)	
